Experimental data as given in PubChem BioAssay AID1053119 (Broad Institute, 2014).
Results with a measured potency or affinity are listed apart. Inconclusive results are not listed. The source made the active and inactive calls.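 How the source made its calls: active means signal loss from cell killing with fitted potency at or below twice the top valid dose; inconclusive means flat drop of 30 to 70%, or unreliable curve fit; inactive means opposite direction, flat within 30%, or weaker potency.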

Experiment: A549 cell cytotoxicity, dose response, cytotoxicity control, cherry-picks, 26 µM top dose (AID 1053119);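 further: 0% = neutral control wells and -100% = 10 µM mitoxantrone wells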
Details: A549 viability, CellTiter-Glo ATP luminescence, 72 h; series mostly up to 26 µM; activity change, negative = cytotoxicity: at the top concentration

| SMILES | activity change, negative = cytotoxicity |
| --- | --- |
| CN1c2ccc(-c3ccccc3)cc2[C@H]2[C@H](CCN2C(=O)CN2CCOCC2)[C@@H]1CO | 23.2% (inactive) |
| N#C[C@@H]1[C@H](c2ccccc2C2=CCCCC2)[C@@H](CO)N1S(=O)(=O)c1ccccc1 | -11.7% (inactive) |
| C[C@H](CO)N1C[C@H](C)[C@@H](CN(C)Cc2ccc(-c3ccccc3)cc2)Oc2ccc(NC(=O)CCCN(C)C)cc2C1=O | -1.63% (inactive) |
| O=C(Nc1ccccc1F)N1C[C@H]2[C@@H](c3ccccc31)[C@@H](CO)N2C(=O)C1CC1 | -9.56% (inactive) |
| Cc1ccc(Nc2nnc(SCc3ccccc3)s2)cc1 | -8.6% (inactive) |
| C[C@@H]1CN([C@H](C)CO)C(=O)c2cccc(NC(=O)Nc3ccc(C(F)(F)F)cc3)c2O[C@H]1CN(C)C(=O)Nc1cccc2ccccc12 | -7.92% (inactive) |
| COc1ccc(C)cc1N(CC(=O)Nc1cccc(N(C)S(C)(=O)=O)c1)S(C)(=O)=O | -12.4% (inactive) |
| C[C@H](CO)N1C[C@H](C)[C@@H](CN(C)Cc2ccc(-c3ccccc3)cc2)Oc2ccc(NC(=O)C3CCCCC3)cc2C1=O | -11.6% (inactive) |
| CCC(C)(C)NC(=O)C(OC(=O)c1ccco1)c1ccccc1OC (configuration not stated) | -3.54% (inactive) |
| C[C@@H]1CN([C@H](C)CO)C(=O)c2cc(NC(=O)C3CCCCC3)ccc2O[C@@H]1CN(C)Cc1ccc(-c2ccccc2)cc1 | -12.1% (inactive) |
| C[C@H](CO)N1C[C@H](C)[C@@H](CN(C)Cc2ccccc2)Oc2ncc(-c3ccccc3)cc2C1=O | 1.15% (inactive) |
| C[C@@H]1CN([C@@H](C)CO)C(=O)c2cc(-c3ccccc3)cnc2O[C@H]1CN(C)C(=O)c1cccc(F)c1 | -3.62% (inactive) |
| Cc1cc(C)c(S(=O)(=O)Nn2cnnc2)c(C)c1 | -12.4% (inactive) |
| CC1(C)Cc2c(C#N)c(SCC(=O)c3ccccc3)nc(N3CCOCC3)c2CS1 | 5.56% (inactive) |
| C[C@H]1CN([C@@H](C)CO)C(=O)c2cc(NC(=O)C3CCCCC3)ccc2O[C@H]1CN(C)Cc1ccc(-c2ccccc2)cc1 | -12.8% (inactive) |
| S=C(NCC1CCCO1)Nc1ccc(Cl)cc1Cl (configuration not stated) | -10.4% (inactive) |
| C[C@H](O)C#Cc1ccc2c(c1)O[C@H](CN(C)C)[C@@H](C)CN([C@H](C)CO)S2(=O)=O | 3.83% (inactive) |
| CCc1ccc(NC(=O)CSc2nnc(-c3ccco3)o2)cc1 | -8.55% (inactive) |
| CC(C)NC(=O)N(C)C[C@H]1Oc2ccc(NC(=O)CCN3CCOCC3)cc2C(=O)N([C@H](C)CO)C[C@@H]1C | 3.85% (inactive) |

| SMILES | activity change, negative = cytotoxicity |
| --- | --- |
| C[C@@H](O)C#Cc1ccc2c(c1)O[C@@H](CN(C)C)[C@@H](C)CN([C@@H](C)CO)S2(=O)=O | 1.66% (inactive) |
| Nc1c(C(=O)NCc2ccco2)nnn1Cc1ccccc1 | -6.95% (inactive) |
| COCC(C)n1c(SCc2nc(N)nc(Nc3ccccc3C)n2)nc2ccccc2c1=O (configuration not stated) | 16.3% (inactive) |
| OC(CNC1CCCc2ccccc21)COc1c(Cl)cccc1Cl (configuration not stated) | -13.4% (inactive) |
| O=S(=O)(c1ccccc1F)N1CC[C@H]2[C@H](CO)Nc3ccc(-c4cccc(F)c4)cc3[C@H]21 | -4.39% [at 23.5 µM] (inactive) |
| COc1cccc(-c2ccc3c(c2)[C@@H]2[C@@H](CCN2S(=O)(=O)c2cccc(OC)c2)[C@H](CO)N3)c1 | -8.83% (inactive) |
| Cc1cccc(NC(=O)Nc2ccc(S(=O)(=O)Nc3onc(C)c3C)cc2)c1 | -6.98% (inactive) |
| CSc1ccccc1C(=O)C1CCCN(C(=O)CCc2cccnc2)C1 (configuration not stated) | -5.79% (inactive) |
| Cc1ccc(-c2nc3ncccc3o2)cc1NC(=O)c1ccco1 | -0.724% (inactive) |
| Cc1cccc(NC(=O)c2ccc(C3SCC(=O)N3CCc3ccccc3)cc2)c1 (configuration not stated) | -0.187% (inactive) |
| Cc1ccc(C(O)c2ncc(-c3cccc4ccccc34)[nH]2)cc1F (configuration not stated) | -1% (inactive) |
| CO[C@H]1CN(C)C(=O)c2ccc(NC(=O)Nc3cc(Cl)cc(Cl)c3)cc2OC[C@H](C)NC[C@@H]1C | -0.958% [at 8 µM] (inactive) |
| C[C@@H]1CN([C@@H](C)CO)C(=O)c2cc(NC(=O)CCCN(C)C)ccc2O[C@@H]1CN(C)Cc1ccc(-c2ccccc2)cc1 | -1.88% [at 23.5 µM] (inactive) |
| O=C(Nc1ccccc1F)N1C[C@@H]2[C@H](c3ccccc31)[C@H](CO)N2C(=O)C1CC1 | -11.8% [at 23.5 µM] (inactive) |
| COc1cccc(CN2CCN(C(=O)c3ccc(-c4ccccc4)cc3)CC2)c1OC | 4.35% (inactive) |
| CCc1nc2c(OCCc3cccc(OC)c3)cccn2c1N(C)C(=O)c1ccc(C)cc1 | -7.35% (inactive) |
| COc1ccc([N+](=O)[O-])cc1NS(=O)(=O)c1ccc(C(=O)N2CCCC2)cc1 | -5.09% (inactive) |
| CCCCOc1ccc(C(C)NC(=O)C2CCCN(S(=O)(=O)CCC)C2)cc1 (configuration not stated) | 5.52% (inactive) |
